# Shown are actives, neighbours in structure and some others; about 6.2% of the full set was active somewhere.
# FMDV antiviral: foot and mouth disease virus antiviral activity; AID 1159524; Potency, µM (doses to about 57.9 µM), for the others: top-dose activity change, negative = inhibition, actives largely listed as inhibitors; 410,000 compounds, 1.2% hits; FMDV antiviral cell-based qHTS; calls by dose curve; tested in HEK293T cells; also: read-out not given here; potency is read from the fitted curve at half-maximal effect; nearly all actives have a fitted effect of over 45% in size
# Lassa entry inh: Lassa virus entry inhibition; Lassa virus pseudotype entry inhibition, cell reporter; Potency, µM (series often up to 37.9 µM), inactives show at the highest dose activity change, negative = inhibition, hits mostly inhibitors; 300,000 compounds, 1.2% hits; AID 540256; calls by dose curve; tested in HEK293 cells; also: potency is read from the fitted curve at half-maximal effect; nearly all actives have a fitted effect of over 50% in size
# HCMV antiviral: blocks human cytomegalovirus replication | 410,000 compounds, 4.5% hits | HFF cells, HCMV-luciferase reporter, 72 h; stronger effect = lower value | AID 1259415 | activity change, negative = inhibition, % at 57.5 µM; in the data active = activity change below about -60%; inconclusive = no clear call, values can overlap the other calls; inactive = above about -39%
#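 After 16 h attachment at 37C, HFF cells received test compound and HCMV-luciferase (1 PFU/cell); reporter luminescence read 72 h later, data normalized against buffer-only and known inhibitor Salinomycin.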
# MARV entry inh: inhibitors of Marburg virus binding or cell entry; Marburg virus pseudotyped entry inhibition, cell reporter; Potency, µM (top dose mostly 37.8 µM), for the others: at the highest dose activity change, negative = inhibition, usual class: inhibitors; 300,000 compounds, 1.8% hits; AID 540276; calls by dose curve; tested in HEK293 cells; also: potency is read from the fitted curve at half-maximal effect
# Starred values were filed as active, the others as inactive; ? = inconclusive; nt = not tested or not shown; [ ] = another dose, or the depositor's remark. % is scaled to controls: 0 for no effect and ±100 for the full control effect.
SMILES,FMDV antiviral,Lassa entry inh,HCMV antiviral,MARV entry inh
COc1ccc(/C=N/NC(=O)c2ccc(CSc3nc(C)cc(C)n3)cc2)cc1O,?,-3%,-66*,-23%
COc1cc(Cn2c3ccc(NC(=O)CCc4ccccc4)cc3c(=O)n2C)ccc1F,-23%,nt,-19,nt
CCOc1ccc(CNS(=O)(=O)c2c(C)nc3scc(C)n3c2=O)cc1OC,-6%,-13%[46.1 µM],-29,-1%[46.1 µM]
Cc1ccc(Cn2c(C)c(C(=O)NCc3ccc(Cl)c(Cl)c3)sc2=O)cc1,-16%,nt,-6,nt
Cc1cccnc1NC(=O)C1CCC1,-11%,24%,nt,18%
CCCN1CCC(NC(=O)Nc2cc(Cl)ccc2OC)CC1,-12%,nt,9,nt
O=C(NCc1ccccc1)Nc1cccn(Cc2c(F)cccc2Cl)c1=O,?,nt,-74*,nt
CCN(CC)CCC(=O)Nc1ccc2c(c1)N(C(=O)CN(CC)CC)c1ccccc1CC2,-17%,?,-10,6.3µM*
COC(=O)c1cc(C(=O)N2CCN(c3cccc(C)c3C)CC2)cc([N+](=O)[O-])c1,-29%,-23%,9,4.5µM*
O=C(NC(=S)Nc1ccc(F)cc1)c1ccc2c(c1)OCCO2,0%,13µM*,-34,?
OCCNc1nc2ccccc2nc1NCCO,30%,-4%[46.1 µM],8,-2%[46.1 µM]
COc1ccc(C(=O)C(OC(=O)c2ccccc2Cl)c2ccccc2)cc1 (stereo unspecified),27%,10%,12,-2%
Cc1ccc(NC(=O)C2CCN(c3nc4ccccc4[nH]3)CC2)cc1Cl,-4%,-19%[46.1 µM],0,nt
COc1cccc(OC)c1Oc1ccc(C(F)(F)F)cn1,1%,?,-20,16%
CCN1CCCC1CNC(=O)C(=O)Nc1ccccc1 (stereo unspecified),27%,-6%[46.1 µM],49,?
COc1ccc(C(=O)NC2=NCCS2)cc1,6%,29%[46.1 µM],104,?
COC(=O)C[C@]1(C(=O)OC)CN(C#N)N(c2ccc(Cl)cc2)C12c1ccccc1-c1ccccc12,4.5µM*,3.2µM*,-102*,?
Nc1nc(-c2ccccc2)cc(N2CCCCC2)n1,-4%,?,-63*,?
CCOC(=O)c1ccc(N2C(=O)c3[nH]nc(-c4ccc(OC)cc4)c3C2c2cccc(O)c2)cc1 (stereo unspecified),32µM*,?,-107*,?
O=C(NN=Cc1ccc2c(c1)OCO2)c1ccc([N+](=O)[O-])cc1,-6%,nt,-2,nt
O=C(CCS(=O)(=O)c1cccc2nonc12)N1CCOCC1,-11%,11%,-5,5%
CCOC(=O)N1CCN(c2ncc3c(n2)CC(c2ccccc2O)CC3=O)CC1 (stereo unspecified),22µM*,?,?,2%[46.1 µM]
COc1cc([N+](=O)[O-])cc(/C=N/NC(=O)C(C)Nc2cccc3ccccc23)c1O (stereo unspecified),-24%,-8%,-61*,-29%
CN(Cc1ccccc1)C(=O)CSc1c2c(nc3ccc(Cl)cc13)CCCC2,-24%,?,-1,?
CCOC(=O)Cn1nnnc1C(CC)N(Cc1cccs1)Cc1cc2cc(C)ccc2[nH]c1=O (stereo unspecified),-19%,?,-5,16µM*
SMILES,FMDV antiviral,Lassa entry inh,HCMV antiviral,MARV entry inh
CC(=O)C1C(N2CC2)CC2C3CCC4=CC(=O)CCC4(C)C3CCC21C (stereo unspecified),-17%,?,-63*,?
Cc1ccc(NC(=O)C2(C)CCN2C(=O)Cc2ccc(-c3ccccc3)cc2)cc1 (stereo unspecified),?,nt,-63*,nt
Cc1nc(N2CCN(C(=O)c3ccco3)CC2)c2c3c(sc2n1)CCC3,?,?,-65*,10µM*
CCOc1ccc(Nc2oc(-c3ccc(COc4ccccc4C)o3)nc2C#N)cc1,-22%,3%[46.1 µM],-71*,3%[46.1 µM]
COc1ccc(-n2nnnc2-c2ccccc2)cc1,nt,-24%,-60*,-11%
CCCOc1ccc(F)cc1-c1cc(C(=O)NC2CCCCC2)[nH]n1,-13%,nt,-14,nt
Cc1ccccc1/C=C/C1=NCCN1,-28%,?,-32,11µM*
CC1=C(C)CS(=O)N(c2ccc(S(N)(=O)=O)cc2)C1 (stereo unspecified),-14%,?,31,1%
O=C(NCCC1=CCCCC1)C1CCC(CNc2nc(=S)[nH]c3ccccc23)CC1 (stereo unspecified),-17%,nt,-62*,-6%[46.1 µM]
CCOC(=O)c1cc(-c2ccc(C)cc2)n(CCC(=O)Nc2ccc(OC)c(OC)c2)c1C,-5%,nt,-10,?
O=C1NC(=S)NC(=O)C1c1ccccc1,-6%,9%[46.1 µM],-10,3%[46.1 µM]
CC(=O)Nc1cc(C(=O)NCc2ccco2)ccc1Sc1ccc(F)cc1,4%,-5%,-17,?
COc1ccccc1CN1CCC(CNC(=O)c2cnn(-c3ccc(Cl)cc3)c2C2CCN(C(=O)OC(C)(C)C)CC2)CC1,0%,?,-108*,nt
O=C(Nc1nonc1-c1ccc(F)cc1)c1ccco1,3%,nt,?,nt
O=C(COc1ccc(Cl)cc1)Nc1ccc(N2CCN(C(=O)c3ccco3)CC2)cc1,nt,?,-86*,?
CC(C)(C)c1ccc(NC(=O)c2cc(C3CCCN(S(=O)(=O)c4cccc5cccnc45)C3)on2)cc1 (stereo unspecified),?,nt,-86*,nt
O=C1Cc2c([nH]c3ccc(Br)cc23)-c2ccccc2N1,22%,?,-75*,?
CC1=C(C)CS(=O)N(S(=O)(=O)c2ccccc2)C1 (stereo unspecified),?,10%,-16,13µM*
CCN1CCN(C(=O)c2ccccc2N(Cc2ccccc2)S(=O)(=O)c2ccc(C)cc2)CC1,0%,?,7,5.8µM*
CNc1ccc(Br)cc(C(=O)/C=C/c2ccc(OC)cc2)c1=O,16µM*,-15%,3,-17%
CCNC(=O)C1CCCN(C(=O)c2cc(F)cc(F)c2)CC1 (stereo unspecified),-14%,nt,-93*,nt
COc1ccc(N2CCN(C(=O)CCCOc3cc(=O)n(C)c4ccccc34)CC2)cc1,?,9%,136,?
COc1ccc(NC(=O)Cn2nc(C)c3ccccc3c2=O)cc1,-7%,nt,-33,nt
CCCCOC(=O)c1cccc(NC(=O)/C=C/c2ccccc2Cl)c1,?,-28%[46.1 µM],-95*,nt
Cc1ccc(N2C(=O)NC(=O)/C(=C/C=C/c3ccco3)C2=O)cc1,?,-27%,-98*,?
SMILES,FMDV antiviral,Lassa entry inh,HCMV antiviral,MARV entry inh
CN(C)Cc1c(-c2ccc(Cl)cc2)nc2ccccn12,18%,9%[46.1 µM],-8,?
Cc1cccc(NC(=O)CCc2ccc(N3C(N)=NC(N)=NC3(C)C)cc2)c1,-21%,nt,-99*,nt
COc1ccc(CCn2c(=O)c3cccnc3n(CC(=O)Nc3ccc(C)c(F)c3)c2=O)cc1OC,-2%,nt,11,0%[46.1 µM]
CCC1CCCCN1CCCNC(=O)c1ccc2c(c1)N(Cc1cccc(C)c1)C(=O)c1ccccc1S2(=O)=O (stereo unspecified),-3%,?,-64*,?
CC(=O)n1cc(/C=N/NC(=O)c2sc(C)nc2C)c2ccccc21,0%,0%,29,-16%
Cc1cc(C(=O)Nc2ccc(Cl)cc2)c(C)n1-c1ccccc1,?,?,-93*,1.1µM*

# Screens as filed in PubChem.
